The list is not random: actives were taken first. Their share in the collection is about 5.3%.
PostGolgi yeast: growth inhibition of a yeast mutant, post-Golgi transport screen; post-Golgi transport phenotypic cell assay; inhibition, % at 10 µM; 0.9% of 98,000 active; AID 739;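 note: yeast cells grown in 1536-well plates; yeast grown about 18 h at 30C before absorbance read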
Measles CPE: protection of cells from measles virus. Measles virus-infected cells, CPE protection, absorbance. protection (pct of control), % at 4 µM. 1.5% of 140,000 active; in the data active = protection mostly above about 24%, no sharp cut-off; inactive = mostly below about 26%
PostGolgi ctrl: growth of the yeast control strain, post-Golgi counter-screen; efflux-deficient yeast background strain, growth absorbance A615, 16 h; 5% of 98,000 active; inhibition, % at 10 µM
MT1-MMP txn act: activates MT1-MMP transcription; HT1080 MT1-MMP promoter luciferase reporter, luminescence, overnight; hits give high values; activation factor at 10 µM; 0.16% of 86,000 active;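 active = activation factor of at least 2 for MT1-MMP transcription at 10 µM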
Starred values were filed as active, the others as inactive. Cut-off read from the data, not from the text of the source, unless noted: active = inhibition above about 30%; inactive = the rest.

Results for CCCN1[C@@H]2C[C@@H](O)CC[C@@H]2C[C@H]1C(=O)OC ?
MT1-MMP txn act: 1.2

What do the screens show for `O=c1[nH]c(=O)n(CCC2=CCCCC2)c(O)c1C=Nc1cccc(F)c1`?
PostGolgi yeast: 1.7; Measles CPE: 7.5; PostGolgi ctrl: 10.8; MT1-MMP txn act: 1.1

How did CC(C)CNC(=O)c1c(N)n(Cc2ccco2)c2nc3ccccc3nc12 do in these assays?
PostGolgi yeast: 3.0; Measles CPE: 3.8; PostGolgi ctrl: 55.1*; MT1-MMP txn act: 1.1

What do the screens show for `COc1cc(CN2CCN(c3cc(C)ccc3C)CC2)ccc1O`?
PostGolgi yeast: -2.3; Measles CPE: 1.1; PostGolgi ctrl: 2.3; MT1-MMP txn act: 1.2

What do the screens show for `COCCOC(=O)c1c(N)n(Cc2ccco2)c2nc3ccccc3nc12`?
MT1-MMP txn act: 1.1

How did Cc1ccc(-n2nc(C)cc2NC(=O)COc2cc(C)cc3oc(=O)c4c(c23)CCC4)cc1 do in these assays?
PostGolgi yeast: 0.6; Measles CPE: 5.6; PostGolgi ctrl: 7.9; MT1-MMP txn act: 1.3

How did CN1C(=O)/C(=C/c2ccc(N3CCCCCC3)o2)C(=O)NC1=S do in these assays?
Measles CPE: 9.1; MT1-MMP txn act: 2.2*

Results for COc1cccc(-n2nc(C(=O)N3CCC4(CC3)OCCO4)c3ccccc3c2=O)c1 ?
PostGolgi yeast: -1.7; Measles CPE: 26.6; PostGolgi ctrl: 4.0; MT1-MMP txn act: 1.2

How did O=C(COc1ccc(Cl)cc1Cl)N1CCN(C/C=C/c2ccccc2)CC1 do in these assays?
PostGolgi yeast: 104.0*; Measles CPE: 9.2; PostGolgi ctrl: 66.0*; MT1-MMP txn act: 1.2

Results for N#Cc1ccccc1Cn1cc(C(=O)c2cccs2)c2ccccc21 ?
PostGolgi yeast: 56.8*; Measles CPE: 5.0; PostGolgi ctrl: -1.9; MT1-MMP txn act: 1

Results for CCCCc1nc2ccccc2c(=O)n1-c1ccc(O)cc1 ?
PostGolgi yeast: 1.0; Measles CPE: 3.9; PostGolgi ctrl: -0.6; MT1-MMP txn act: 1.1

Results for C[C@H]1CCC[C@@H](O)CCC/C=C/c2cc(O)cc(O)c2C(=O)O1 ?
PostGolgi yeast: -3.0; Measles CPE: 117.1*; PostGolgi ctrl: 8.3; MT1-MMP txn act: 0.9

Results for CC(C)OC(=O)c1c(N)n(Cc2ccco2)c2nc3ccccc3nc12 ?
PostGolgi yeast: 9.0; Measles CPE: 9.9; PostGolgi ctrl: 35.2*; MT1-MMP txn act: 1.2

How did N#CC1=C(N)Oc2c(c(=O)oc3ccccc23)C1c1cccnc1 (stereo not given) do in these assays?
PostGolgi yeast: 1.7; Measles CPE: 19.1; PostGolgi ctrl: 10.2; MT1-MMP txn act: 1.2

What do the screens show for `C=CCn1c(O)c(C=Nc2ccc(OC)cc2C)c(=O)[nH]c1=O`?
PostGolgi yeast: -1.5; Measles CPE: 18.0; PostGolgi ctrl: 6.0; MT1-MMP txn act: 1.3

How did CCN(CC)CCOC(=O)c1ccc(N=Cc2c(O)[nH]c(=O)[nH]c2=O)cc1 do in these assays?
PostGolgi yeast: 4.1; Measles CPE: 60.1*; PostGolgi ctrl: -10.6

How did CC(=O)N1CN2CN(C1)CN(C(C)=O)C2 do in these assays?
Measles CPE: 15.2

Results for O=C(c1cc2ccccn2n1)N1CCC2(CC1)OCCO2 ?
PostGolgi yeast: 2.6; Measles CPE: 2.4; PostGolgi ctrl: 1.5; MT1-MMP txn act: 1.1

How did COc1ccc(-c2cc(C(F)(F)F)n3nc(C(=O)N4CCC5(CC4)OCCO5)cc3n2)cc1OC do in these assays?
PostGolgi yeast: 17.5; Measles CPE: 4.5; PostGolgi ctrl: 8.9; MT1-MMP txn act: 1.2

How did CN(C(=O)Oc1ccc(Cl)c2cccnc12)c1ccccc1 do in these assays?
Measles CPE: 30.9*

Results for COC1=CCC2([N+](=O)[O-])CN(C)CC1([N+](=O)[O-])C2 (stereo not given) ?
Measles CPE: 10.3

How did O=C(CN1CC(c2ccccc2)CC1=O)Nc1ccc(F)cc1 (stereo not given) do in these assays?
PostGolgi yeast: 11.6; Measles CPE: 7.6; PostGolgi ctrl: 13.5; MT1-MMP txn act: 1.1

Results for CCOC(=O)c1cc2c(cn1)[nH]c1ccccc12 ?
Measles CPE: 34.9; MT1-MMP txn act: 1.5

What do the screens show for `O=c1cccc2n1CC1CC2CN(S(=O)(=O)c2ccccc2)C1` (stereo not given)?
PostGolgi yeast: 43.1*; Measles CPE: 10.0; PostGolgi ctrl: 2.5; MT1-MMP txn act: 1.4

Results for Cc1ccc2nc3c(cc2c1)CC1(C(=O)N(C)C(=O)N(C)C1=O)C1COCCN31 (stereo not given) ?
PostGolgi yeast: -2.8; Measles CPE: 5.9; PostGolgi ctrl: 31.7*; MT1-MMP txn act: 1.3

What do the screens show for `O=C(c1sc2ccccc2c1Cl)N1CCC2(CC1)OCCO2`?
PostGolgi yeast: 3.7; Measles CPE: 6.7; PostGolgi ctrl: 46.3*; MT1-MMP txn act: 1.2

Bioassay records: PubChem, several laboratories
